{"source": "PubChem BioAssay (Tox21)", "note": "Results filed as inconclusive are left out. A call without a number means that no potency is given here. Unmarked numbers belong to inactive results. Active and inactive are the calls of the source. The call rests on the fitted dose curve.", "data": [{"target": "Peroxisome proliferator-activated receptor gamma (Homo sapiens) (UniProt P37231)", "sequence (P37231 whole entry, looked up)": "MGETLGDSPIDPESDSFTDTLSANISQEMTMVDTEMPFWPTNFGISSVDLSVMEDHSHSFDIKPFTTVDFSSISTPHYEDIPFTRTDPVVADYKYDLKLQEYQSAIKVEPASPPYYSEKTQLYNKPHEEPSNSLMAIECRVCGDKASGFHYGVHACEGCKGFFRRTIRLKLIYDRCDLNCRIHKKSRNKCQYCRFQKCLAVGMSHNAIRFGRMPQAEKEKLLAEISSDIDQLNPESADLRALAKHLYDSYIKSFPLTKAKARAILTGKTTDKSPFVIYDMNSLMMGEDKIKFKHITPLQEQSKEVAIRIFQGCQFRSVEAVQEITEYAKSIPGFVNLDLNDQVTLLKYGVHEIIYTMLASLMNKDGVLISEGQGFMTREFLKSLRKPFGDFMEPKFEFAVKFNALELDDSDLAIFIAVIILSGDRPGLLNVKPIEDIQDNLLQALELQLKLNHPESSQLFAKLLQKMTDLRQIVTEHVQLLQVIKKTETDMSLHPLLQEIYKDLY", "assay": "qHTS assay to identify small molecule antagonists of the peroxisome proliferator-activated receptor gamma (PPARg) signaling pathway (AID 743191); further: nearly all actives have a fitted effect of over 30% in size", "conditions": "HEK293H PPARg-UAS-bla, beta-lactamase ratio, antagonist, 17 h; series mostly up to 62.6 µM; ratio activity, negative = inhibition: at the top concentration", "excerpt": "U.S. Tox21 Program National Center for Advancing Translational Sciences [NCATS] NIH Chemical Genomics Center [NCGC] U.S. Environmental Protection Agency [EPA] National Institutes of Environmental Health Sciences [NIEHS] National Toxicology Program [NTP] U.S. Food and Drug Administration [FDA] Tox21 Assay Overview: The peroxisome proliferator-activated receptors (PPARs) are lipid-activated transcription factors of the nuclear receptor superfamily with three distinct subtypes namely PPAR alpha, PPAR delta (also called PPAR beta) and PPAR gamma (PPARg). All these subtypes heterodimerize with Retinoid X receptor (RXR) and these heterodimers regulate transcription of various genes. PPAR-gamma receptor (glitazone receptor) is involved in the regulation of glucose and lipid metabolism. To identify the compounds that inhibit PPAR-gamma signaling, GeneBLAzer PPAR gamma UAS-bla HEK293H cell line (Invitrogen, Carlsbad, CA, USA) containing a beta-lactamase reporter gene under control of an Upstream Activator Sequence (UAS) was used to screen the Tox21 compound library.\nTox21 Assay Protocol Summary: PPARg-bla cells were dispensed at 3000 cells/6uL/well in 1536-well black wall/clear bottom plates using a Multidrop Combi (Thermo Fisher Scientific, Waltham, MA) dispenser. After the assay plates were incubated at 37C and 5% CO2 for 5 h, 23 nL of compounds dissolved in DMSO, positive controls or DMSO only was transferred to the assay plate by a Pintool station (Kalypsys, San Diego, CA). The assay plates were incubated at 37C for 17 h. After 1 uL of LiveBLAzerTM B/G FRET substrate was added using a Bioraptr Flying Reagent Dispenser (FRD) workstation (Beckman Coulter, Indianapolis, IN, USA), the plates were incubated at room temperature for 1 h, and fluorescence intensity was measured by an Envision plate reader (PerkinElmer, Shelton, CT).", "values": [{"smiles": "Cc1ccc(C(C)(C)C)c(O)c1", "ratio activity, negative = inhibition": "10.7%"}, {"smiles": "CN(C)/N=N/c1nc[nH]c1C(N)=O", "ratio activity, negative = inhibition": "-1.77%"}, {"smiles": "CCO[Si](CCCNC(N)=O)(OCC)OCC", "Potency": "inactive"}, {"smiles": "CC(C)(Oc1ccc(Cl)cc1)C(=O)O", "ratio activity, negative = inhibition": "5.74%"}, {"smiles": "CC(=O)[C@@]1(O)CC[C@H]2[C@@H]3C[C@H](C)C4=CC(=O)C=C[C@]4(C)[C@@]3(F)[C@@H](O)C[C@@]21C", "Potency": "inactive"}, {"smiles": "NC[C@H](O)c1ccc(O)c(O)c1", "Potency": "inactive"}, {"smiles": "CCCCCCC(C)O", "note": "(stereo not given)", "Potency": "inactive"}, {"smiles": "C/C=C/C(=O)N(CC)c1ccccc1C", "Potency": "inactive"}, {"smiles": "CC(C)=CCO", "Potency": "inactive"}, {"smiles": "CC1=CC(C)(C)Nc2ccccc21", "Potency": "inactive"}, {"smiles": "CCCCCCCCCCCCO", "ratio activity, negative = inhibition": "2.56% [at 81.1 µM]"}, {"smiles": "Cc1ccc([N+](=O)[O-])c(C)c1", "ratio activity, negative = inhibition": "-0.873%"}, {"smiles": "CC1(C)O[C@@H]2C[C@H]3[C@@H]4C[C@H](F)C5=CC(=O)C=C[C@]5(C)[C@@]4(F)[C@@H](O)C[C@]3(C)[C@]2(C(=O)CO)O1", "ratio activity, negative = inhibition": "6.19%"}, {"smiles": "CC1(C)OC(=O)NC1=O", "Potency": "inactive"}, {"smiles": "CC(=O)OC(C)C", "Potency": "inactive"}, {"smiles": "O=C(O)COCCN1CCN(C(c2ccccc2)c2ccc(Cl)cc2)CC1", "note": "(stereo not given)", "ratio activity, negative = inhibition": "-4.13%"}, {"smiles": "C=C[Si](OCCOC)(OCCOC)OCCOC", "ratio activity, negative = inhibition": "-1.97%"}, {"smiles": "CCCCCC1C(=O)CCC1CC(=O)OC", "note": "(stereo not given)", "Potency": "inactive"}, {"smiles": "CN(C)C", "Potency": "inactive"}, {"smiles": "OC[C@@H](O)[C@@H](O[C@@H]1O[C@H](CO)[C@H](O)[C@H](O)[C@H]1O)[C@H](O)[C@@H](O)CO", "Potency": "inactive"}, {"smiles": "ClC/C=C/CCl", "Potency": "inactive"}, {"smiles": "CC1(C)NC(=O)N(c2ccc([N+](=O)[O-])c(C(F)(F)F)c2)C1=O", "Potency": "inactive"}, {"smiles": "C[C@]12C=CC(=O)C=C1CC[C@H]1[C@@H]3C[C@@H](O)[C@](O)(C(=O)CO)[C@@]3(C)C[C@H](O)[C@@]12F", "Potency": "inactive"}, {"smiles": "[Na+]", "Potency": "inactive"}, {"smiles": "O=C(O)CCCC(=O)O", "Potency": "inactive"}, {"smiles": "Cc1ccc(N)c([N+](=O)[O-])c1", "Potency": "inactive"}, {"smiles": "CCCOCCO", "Potency": "inactive"}, {"smiles": "O=S1(=O)CCCO1", "Potency": "inactive"}, {"smiles": "C=C1C[C@H]2[C@@H]3C=C(C)C4=CC(=O)CC[C@]4(C)[C@H]3CC[C@]2(C)[C@@]1(OC(C)=O)C(C)=O", "ratio activity, negative = inhibition": "4.44%"}, {"smiles": "CCc1cccc2c3c([nH]c12)C(CC)(CC(=O)O)OCC3", "note": "(stereo not given)", "ratio activity, negative = inhibition": "1.91%"}, {"smiles": "Cc1ccc(C(C)(C)C)cc1", "Potency": "inactive"}, {"smiles": "CC(=O)Oc1c(C)c(C)c2c(c1C)CC[C@@](C)(CCC[C@H](C)CCC[C@H](C)CCCC(C)C)O2", "Potency": "inactive"}, {"smiles": "OC[C@H]1O[C@@H]2O[C@H]3[C@H](O)[C@@H](O)[C@@H](O[C@H]4[C@H](O)[C@@H](O)[C@@H](O[C@H]5[C@H](O)[C@@H](O)[C@@H](O[C@H]6[C@H](O)[C@@H](O)[C@@H](O[C@H]7[C@H](O)[C@@H](O)[C@@H](O[C@H]1[C@H](O)[C@H]2O)O[C@@H]7CO)O[C@@H]6CO)O[C@@H]5CO)O[C@@H]4CO)O[C@@H]3CO", "Potency": "inactive"}, {"smiles": "NCCS(=O)(=O)O", "Potency": "inactive"}, {"smiles": "CC(C)[N+](C)(CCOC(=O)C1c2ccccc2Oc2ccccc21)C(C)C", "ratio activity, negative = inhibition": "-5.88%"}, {"smiles": "Cc1ccc2c(c1)C(=O)OC2=O", "ratio activity, negative = inhibition": "-5.03%"}, {"smiles": "O=C(O)c1ccc(O)cc1", "Potency": "inactive"}, {"smiles": "Cc1ccc(S(=O)(=O)O)cc1C", "Potency": "inactive"}, {"smiles": "Nc1cc([N+](=O)[O-])ccc1C(=O)O", "ratio activity, negative = inhibition": "-2.76%"}, {"smiles": "O=C(O)c1cc(=O)[nH]c(=O)[nH]1", "Potency": "inactive"}]}]}
